Our source for the mitochondrial superoxide values is the supplement of paper PMC7393113.

Several values for one entry are separate records, joined by “and”; a condition that tells them apart may be missing. Identical values can stand only once. Counter-ions that a name gives are not always drawn. ± gives the standard deviation of the averaged measurements.

The first assay concerns iBMDM (immortalised mouse bone-marrow-derived macrophages), LPS-stimulated. Put plainly: mitochondrial superoxide (MitoSOX fluorescence) fold increase over unstimulated control; higher = more LPS-induced mitochondrial ROS (less inhibition). As to conditions: inhibitor concentration: 500 nM; LPS: 100 ng/ml; time after LPS: 1 h. Summed up:
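Cells were immortalised mouse bone-marrow-derived macrophages, plated in triplicate and switched to phenol-red-free 1% FCS/DMEM for 20 h. Kinase inhibitors (500 nM, 30 min) preceded MitoSox loading (1 μM, 10 min) and LPS addition (100 ng/ml), with 510/580 nm fluorescence read every 60 min for 4 h. Mitochondrial superoxide is reported as averaged fold induction over untreated macrophages.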
In turn, `N#CC(=Cc1ccc(O)c(O)c1)C(=O)NCc1ccccc1` [AG-490 (Tyrphostin B42)] showed a mitochondrial superoxide of 1.35 ± 0.052.

For the compound `N#Cc1ccc2[nH]c(O)c(-c3ccc(CN4CCOCC4)cn3)c2c1`, the mitochondrial superoxide was 1.08 ± 0.043.

Regarding `Cc1cc(Nc2ncc(Cl)c(Nc3ccccc3S(=O)(=O)C(C)C)n2)c(OC(C)C)cc1C1CCNCC1`, the mitochondrial superoxide worked out at 1.2 ± 0.013.

As to `Cc1c(Cn2c(C)nc3c(C(=O)O)cc(N4CCOCC4)cc32)cccc1C(F)(F)F`, the mitochondrial superoxide amounted to 1.394 ± 0.013.

Turning to `NC(=O)Nc1sc(-c2ccc(F)cc2)cc1C(N)=O`, the mitochondrial superoxide was determined as 1.15 ± 0.055.

Compound `N#CCNC(=O)c1ccc(-c2ccnc(Nc3ccc(N4CCOCC4)cc3)n2)cc1` yielded a mitochondrial superoxide of 1.05 ± 0.071.

`COc1cc2nccc(Oc3ccc(NC(=O)Nc4ccc(F)cc4F)c(F)c3)c2cc1OC` had a mitochondrial superoxide of 1.13 ± 0.036.

Staying with this assay, now noted: inhibitor concentration: 500 nM; LPS: 100 ng/ml; time after LPS: 2 h.
In turn, `O=c1c(O)c(-c2ccc(O)c(O)c2)oc2cc(O)cc(O)c12` [Quercetin] yielded a mitochondrial superoxide of 1.35 ± 0.071.

In the case of `O=C(NC(NC(=S)Nc1ccc(F)c([N+](=O)[O-])c1)C(Cl)(Cl)Cl)C(c1ccccc1)c1ccccc1` (stereo unspecified), the mitochondrial superoxide worked out at 1.25 ± 0.031.

Compound `C[C@@H]1COCCN1c1cc(C2(S(C)(=O)=O)CC2)nc(-c2cccc3[nH]ccc23)n1` registered a mitochondrial superoxide of 1.244 ± 0.0093.

`Nc1nc(N)c(N=O)c(OCC2CCCCC2)n1` gave a mitochondrial superoxide of 1.25 ± 0.017.

Compound `COc1cc(Nc2ncc(F)c(Nc3ccc4c(n3)NC(=O)C(C)(C)O4)n2)cc(OC)c1OC` came in with a mitochondrial superoxide of 1.14 ± 0.016.

Take `Nc1nc(N)c2nc(-c3cccc(O)c3)c(-c3cccc(O)c3)nc2n1`: the mitochondrial superoxide came out at 1.23 ± 0.1.

In turn, `Cc1ccccc1CN1C2=NCCN2C(=O)C2=C1CCN(Cc1ccccc1)C2` yielded a mitochondrial superoxide of 1.27 ± 0.036.

Turning to `CN(C)c1ccc(-c2nc3ncc(Cl)c(N4CCN(CC(=O)Nc5nccs5)CC4)c3[nH]2)cc1`, the mitochondrial superoxide was 1.278 ± 0.0079.

`CC(C)n1nc(-c2cc3cc(O)ccc3[nH]2)c2c(N)ncnc21`: the mitochondrial superoxide came out at 1.15 ± 0.12.

`CN1CCN(c2nc(C3=C(c4c[nH]c5ccccc45)C(=O)NC3=O)c3ccccc3n2)CC1` [Sotrastaurin]: the mitochondrial superoxide was determined as 1.55 ± 0.039.

`Oc1ccc2ccccc2c1SSc1c(O)ccc2ccccc12` returned a mitochondrial superoxide of 1.22 ± 0.04.

`COc1c(C)c(C(=O)c2ccc(N)c(C(=O)O)c2)n2ccccc12`: the mitochondrial superoxide is 1.26 ± 0.036.

As for `Nc1ncnc2c1c(-c1cccc(OCc3ccccc3)c1)cn2C1CC(CN2CCC2)C1` (stereo unspecified), the mitochondrial superoxide was 1.48 ± 0.037.

For the compound `CCn1c(-c2nonc2N)nc2c(C#CC(C)(C)O)ncc(OC[C@H]3CCCNC3)c21`, the mitochondrial superoxide was 1.4 ± 0.027.

For the compound `C=CC(=O)Nc1cccc(Nc2nc(Nc3ccc(Oc4ccnc(C(=O)NC)c4)cc3)ncc2F)c1`, the mitochondrial superoxide stood at 1.49 ± 0.031.

Compound `Cc1ccc(-c2nn(C(C)(C)C)c3ncnc(N)c23)cc1` came in with a mitochondrial superoxide of 1.22 ± 0.055.

As for `COc1cc2ncnc(Nc3ccc(F)c(Cl)c3)c2cc1NC(=O)/C=C/CN1CCCCC1`, the mitochondrial superoxide came to 1.48 ± 0.045.

As to `Cn1cc(-c2cnn3c(N)c(Br)c([C@@H]4CCCNC4)nc23)cn1`, the mitochondrial superoxide came to 1.4 ± 0.22.

`Clc1ccc(C2(c3ccc(-c4cn[nH]c4)cc3)CCNCC2)cc1` displayed a mitochondrial superoxide of 1.21 ± 0.061.

`O=C1c2ccccc2-c2n[nH]c3cccc1c23`: the mitochondrial superoxide was 1.2 ± 0.15.

As for `CCc1cccc(CC)c1NC(=O)N1Cc2[nH]nc(NC(=O)c3ccc(N4CCN(C)CC4)cc3)c2C1`, the mitochondrial superoxide came to 1.24 ± 0.015.

With `C[C@H](Nc1ncnc2nc[nH]c12)c1cc2cccc(Cl)c2c(=O)n1-c1ccccc1`, the mitochondrial superoxide came out at 1.2 ± 0.032.

Compound `CS(=O)(=O)N1CCN(Cc2cc3nc(-c4cccc5[nH]ncc45)nc(N4CCOCC4)c3s2)CC1` returned a mitochondrial superoxide of 1.42 ± 0.027.

The compound `Cc1ccc(NC(=O)c2ccc(CN3CCN(C)CC3)cc2)cc1Nc1nccc(-c2cccnc2)n1` [Imatinib Mesylate (STI571)] had a mitochondrial superoxide of 1.76 ± 0.045.

`C[C@@H]1CCN(C(=O)CC#N)C[C@@H]1N(C)c1ncnc2[nH]ccc12`: the mitochondrial superoxide was 1.21 and 1.4.

`Cn1cnc(=N)c2[nH]cnc21` [3-Methyladenine]: the mitochondrial superoxide is 1.34 ± 0.12.

`O=c1cc(-c2cccc3c2Sc2ccccc2S3)oc(N2CCOCC2)c1` had a mitochondrial superoxide of 1.48 ± 0.063.

`COc1ccc2cc(-c3nc(-c4ccc([S+](C)[O-])cc4)[nH]c3-c3ccncc3)ccc2c1` (stereo unspecified) [Tie2 kinase inhibitor] yielded a mitochondrial superoxide of 1.09 ± 0.058.

`COc1cc2/c(=N/c3ccc(Br)cc3F)nc[nH]c2cc1OCC1CCN(C)CC1` [Vandetanib (ZD6474)] registered a mitochondrial superoxide of 1.63 ± 0.054.

In turn, `C[C@@H](N)[C@H]1CC[C@H](C(=O)Nc2ccncc2)CC1` displayed a mitochondrial superoxide of 1.67 ± 0.11.

As to `N#CC(=Cc1ccc(O)c(O)c1)C(=O)NCc1ccccc1` [AG-490 (Tyrphostin B42)], the mitochondrial superoxide came to 1.36 ± 0.041.

`N#Cc1ccc2[nH]c(O)c(-c3ccc(CN4CCOCC4)cn3)c2c1`: the mitochondrial superoxide stood at 1.24 ± 0.097.

Compound `Cc1cc(Nc2ncc(Cl)c(Nc3ccccc3S(=O)(=O)C(C)C)n2)c(OC(C)C)cc1C1CCNCC1` gave a mitochondrial superoxide of 1.32 ± 0.033.

As for `Cc1c(Cn2c(C)nc3c(C(=O)O)cc(N4CCOCC4)cc32)cccc1C(F)(F)F`, the mitochondrial superoxide amounted to 1.502 ± 0.0056.

As for `NC(=O)Nc1sc(-c2ccc(F)cc2)cc1C(N)=O`, the mitochondrial superoxide was determined as 1.2 ± 0.045.

As for `N#CCNC(=O)c1ccc(-c2ccnc(Nc3ccc(N4CCOCC4)cc3)n2)cc1`, the mitochondrial superoxide stood at 1.17 ± 0.017.

For the compound `COc1cc2nccc(Oc3ccc(NC(=O)Nc4ccc(F)cc4F)c(F)c3)c2cc1OC`, the mitochondrial superoxide is 1.27 ± 0.071.

The same assay, now with this note: inhibitor concentration: 500 nM; LPS: 100 ng/ml; time after LPS: 4 h.
Compound `O=c1c(O)c(-c2ccc(O)c(O)c2)oc2cc(O)cc(O)c12` [Quercetin] came in with a mitochondrial superoxide of 1.43 ± 0.063.

In turn, `O=C(NC(NC(=S)Nc1ccc(F)c([N+](=O)[O-])c1)C(Cl)(Cl)Cl)C(c1ccccc1)c1ccccc1` (stereo unspecified) registered a mitochondrial superoxide of 1.37 ± 0.015.

For `C[C@@H]1COCCN1c1cc(C2(S(C)(=O)=O)CC2)nc(-c2cccc3[nH]ccc23)n1`, the mitochondrial superoxide stood at 1.34 ± 0.052.

With `Nc1nc(N)c(N=O)c(OCC2CCCCC2)n1`, the mitochondrial superoxide worked out at 1.37 ± 0.074.

In turn, `COc1cc(Nc2ncc(F)c(Nc3ccc4c(n3)NC(=O)C(C)(C)O4)n2)cc(OC)c1OC` registered a mitochondrial superoxide of 1.28 ± 0.11.

Compound `Nc1nc(N)c2nc(-c3cccc(O)c3)c(-c3cccc(O)c3)nc2n1` showed a mitochondrial superoxide of 1.4 ± 0.12.

`Cc1ccccc1CN1C2=NCCN2C(=O)C2=C1CCN(Cc1ccccc1)C2` showed a mitochondrial superoxide of 1.34 ± 0.13.

For the compound `CN(C)c1ccc(-c2nc3ncc(Cl)c(N4CCN(CC(=O)Nc5nccs5)CC4)c3[nH]2)cc1`, the mitochondrial superoxide came to 1.35 ± 0.039.

On to `CC(C)n1nc(-c2cc3cc(O)ccc3[nH]2)c2c(N)ncnc21`, for which the mitochondrial superoxide was determined as 1.28 ± 0.063.

Compound `CN1CCN(c2nc(C3=C(c4c[nH]c5ccccc45)C(=O)NC3=O)c3ccccc3n2)CC1` [Sotrastaurin] yielded a mitochondrial superoxide of 1.749 ± 0.012.

Compound `Oc1ccc2ccccc2c1SSc1c(O)ccc2ccccc12` had a mitochondrial superoxide of 1.32 ± 0.015.

Take `COc1c(C)c(C(=O)c2ccc(N)c(C(=O)O)c2)n2ccccc12`: the mitochondrial superoxide is 1.32 ± 0.062.

Compound `Nc1ncnc2c1c(-c1cccc(OCc3ccccc3)c1)cn2C1CC(CN2CCC2)C1` (stereo unspecified) yielded a mitochondrial superoxide of 1.63 ± 0.029.

As for `CCn1c(-c2nonc2N)nc2c(C#CC(C)(C)O)ncc(OC[C@H]3CCCNC3)c21`, the mitochondrial superoxide was determined as 1.49 ± 0.019.

In the case of `C=CC(=O)Nc1cccc(Nc2nc(Nc3ccc(Oc4ccnc(C(=O)NC)c4)cc3)ncc2F)c1`, the mitochondrial superoxide stood at 1.6 ± 0.023.

The compound `Cc1ccc(-c2nn(C(C)(C)C)c3ncnc(N)c23)cc1` displayed a mitochondrial superoxide of 1.34 ± 0.046.

In turn, `COc1cc2ncnc(Nc3ccc(F)c(Cl)c3)c2cc1NC(=O)/C=C/CN1CCCCC1` returned a mitochondrial superoxide of 1.57 ± 0.069.

Compound `Cn1cc(-c2cnn3c(N)c(Br)c([C@@H]4CCCNC4)nc23)cn1` returned a mitochondrial superoxide of 1.54 ± 0.11.

In the case of `Clc1ccc(C2(c3ccc(-c4cn[nH]c4)cc3)CCNCC2)cc1`, the mitochondrial superoxide amounted to 1.25 ± 0.042.

On to `O=C1c2ccccc2-c2n[nH]c3cccc1c23`, for which the mitochondrial superoxide is 1.3 ± 0.13.

As to `CCc1cccc(CC)c1NC(=O)N1Cc2[nH]nc(NC(=O)c3ccc(N4CCN(C)CC4)cc3)c2C1`, the mitochondrial superoxide amounted to 1.34 ± 0.099.

For `C[C@H](Nc1ncnc2nc[nH]c12)c1cc2cccc(Cl)c2c(=O)n1-c1ccccc1`, the mitochondrial superoxide stood at 1.31 ± 0.023.

The compound `CS(=O)(=O)N1CCN(Cc2cc3nc(-c4cccc5[nH]ncc45)nc(N4CCOCC4)c3s2)CC1` showed a mitochondrial superoxide of 1.6 ± 0.041.

Turning to `Cc1ccc(NC(=O)c2ccc(CN3CCN(C)CC3)cc2)cc1Nc1nccc(-c2cccnc2)n1` [Imatinib Mesylate (STI571)], the mitochondrial superoxide was found to be 1.72 ± 0.03.

For `C[C@@H]1CCN(C(=O)CC#N)C[C@@H]1N(C)c1ncnc2[nH]ccc12`, the mitochondrial superoxide is 1.3 and 1.58.

As to `Cn1cnc(=N)c2[nH]cnc21` [3-Methyladenine], the mitochondrial superoxide turned out to be 1.58 ± 0.15.

`O=c1cc(-c2cccc3c2Sc2ccccc2S3)oc(N2CCOCC2)c1` displayed a mitochondrial superoxide of 1.51 ± 0.084.

Take `COc1ccc2cc(-c3nc(-c4ccc([S+](C)[O-])cc4)[nH]c3-c3ccncc3)ccc2c1` (stereo unspecified) [Tie2 kinase inhibitor]: the mitochondrial superoxide was found to be 1.19 ± 0.036.

For `COc1cc2/c(=N/c3ccc(Br)cc3F)nc[nH]c2cc1OCC1CCN(C)CC1` [Vandetanib (ZD6474)], the mitochondrial superoxide is 1.7 ± 0.077.

The compound `C[C@@H](N)[C@H]1CC[C@H](C(=O)Nc2ccncc2)CC1` registered a mitochondrial superoxide of 1.71 ± 0.065.

Consider `N#CC(=Cc1ccc(O)c(O)c1)C(=O)NCc1ccccc1` [AG-490 (Tyrphostin B42)], for which the mitochondrial superoxide is 1.44 ± 0.097.

In turn, `N#Cc1ccc2[nH]c(O)c(-c3ccc(CN4CCOCC4)cn3)c2c1` came in with a mitochondrial superoxide of 1.38 ± 0.045.

For the compound `Cc1cc(Nc2ncc(Cl)c(Nc3ccccc3S(=O)(=O)C(C)C)n2)c(OC(C)C)cc1C1CCNCC1`, the mitochondrial superoxide is 1.39 ± 0.024.

`Cc1c(Cn2c(C)nc3c(C(=O)O)cc(N4CCOCC4)cc32)cccc1C(F)(F)F` returned a mitochondrial superoxide of 1.61 ± 0.048.

Consider `NC(=O)Nc1sc(-c2ccc(F)cc2)cc1C(N)=O`, for which the mitochondrial superoxide was determined as 1.33 ± 0.06.

`N#CCNC(=O)c1ccc(-c2ccnc(Nc3ccc(N4CCOCC4)cc3)n2)cc1` yielded a mitochondrial superoxide of 1.27 ± 0.13.

Take `COc1cc2nccc(Oc3ccc(NC(=O)Nc4ccc(F)cc4F)c(F)c3)c2cc1OC`: the mitochondrial superoxide turned out to be 1.28 ± 0.13.
